Assay results published in PMC4336329 (PLoS ONE, 2015).
Screen size: about 310,000 compounds; about 14,000 (4.5%) showed an effect of 50% or more. Effects have a minus sign here. What follows is part of a selection rich in strong results, with near analogues and random picks from the rest.

What follows are molecules tested against human ether-à-go-go-related gene (hERG) potassium channel (human, UniProt Q12809) (assay: primary screen, population patch clamp on CHO cells stably expressing hERG; higher = less effect of the substance).
human ether-à-go-go-related gene (hERG) potassium channel, sequence (Q12809 whole entry, looked up): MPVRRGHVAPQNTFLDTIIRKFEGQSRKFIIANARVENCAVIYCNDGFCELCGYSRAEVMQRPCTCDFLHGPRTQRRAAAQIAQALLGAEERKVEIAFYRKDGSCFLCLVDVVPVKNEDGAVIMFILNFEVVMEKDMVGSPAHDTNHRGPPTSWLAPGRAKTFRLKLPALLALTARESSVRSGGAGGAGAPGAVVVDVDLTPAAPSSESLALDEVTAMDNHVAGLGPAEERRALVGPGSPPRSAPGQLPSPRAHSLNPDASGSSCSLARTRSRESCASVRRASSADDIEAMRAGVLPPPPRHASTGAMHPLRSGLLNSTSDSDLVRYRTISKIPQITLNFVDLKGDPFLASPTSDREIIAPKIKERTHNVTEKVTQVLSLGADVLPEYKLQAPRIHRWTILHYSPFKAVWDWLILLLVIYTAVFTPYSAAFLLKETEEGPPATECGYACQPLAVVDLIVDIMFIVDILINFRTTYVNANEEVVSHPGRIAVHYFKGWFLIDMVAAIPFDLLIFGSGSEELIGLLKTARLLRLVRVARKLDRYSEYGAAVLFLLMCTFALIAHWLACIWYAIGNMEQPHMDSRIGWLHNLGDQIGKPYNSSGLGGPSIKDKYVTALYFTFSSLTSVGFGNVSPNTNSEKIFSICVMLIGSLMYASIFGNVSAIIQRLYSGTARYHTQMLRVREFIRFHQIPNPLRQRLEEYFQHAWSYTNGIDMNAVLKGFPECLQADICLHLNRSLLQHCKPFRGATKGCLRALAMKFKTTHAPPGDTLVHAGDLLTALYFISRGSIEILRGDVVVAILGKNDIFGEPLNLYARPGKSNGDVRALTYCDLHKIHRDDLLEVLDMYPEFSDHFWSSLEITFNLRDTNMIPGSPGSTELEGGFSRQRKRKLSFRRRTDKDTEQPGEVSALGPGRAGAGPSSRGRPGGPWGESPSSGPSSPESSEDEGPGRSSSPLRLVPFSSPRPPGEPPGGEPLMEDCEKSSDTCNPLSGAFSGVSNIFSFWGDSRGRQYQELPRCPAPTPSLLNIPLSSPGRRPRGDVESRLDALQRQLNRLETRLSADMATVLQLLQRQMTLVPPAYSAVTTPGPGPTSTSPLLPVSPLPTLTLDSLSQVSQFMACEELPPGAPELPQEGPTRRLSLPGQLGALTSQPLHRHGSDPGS
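Note: peak tail current of the secondary pulse compared with the same well before compound.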

Row | Compound | hERG current change (%, negative = inhibition) at 10uM
1 | C=Cc1ccc(C(=O)N2CCCC(CCC(=O)N3CCN(c4ccccn4)CC3)C2)cc1 (stereo not shown) | -4.57%
2 | COc1ccc(NC(=O)CSc2ccc3nnc(-c4cccnc4)n3n2)c(OC)c1 | -32.4%
3 | CCOc1ccc2[nH]c(C)c(CN3CCCCC3)c(=O)c2c1 | -13.1%
4 | CCC1CCCCN1Cc1ccc(CNS(=O)(=O)c2ccc3c(c2)oc(=O)n3C)o1 (stereo not shown) | -19.3%
5 | O=C(CSc1nnc(SCc2ccccc2)s1)N/N=C/c1ccc(Cl)cc1Cl | -5.88%
6 | Cc1cccc2cc(CN(Cc3cccnc3)C(=S)NCCCN(C)C)c(=O)[nH]c12 | 3.93%
7 | Cc1cc(OCCN2CCCC2)ccc1[N+](=O)[O-].O=C(O)C(=O)O | -9.82%
8 | CCOC(=O)C1=C(CN2CCc3ccccc32)NC(=O)NC1c1cccc([N+](=O)[O-])c1 (stereo not shown) | -7.46%
9 | CN1CCN(CCCC(=O)c2ccc(F)cc2)CC1.Cl | -14.5%
10 | Cc1ccc(NC(=O)c2nc(C)n(-c3ccc([N+](=O)[O-])cc3)n2)cc1 | -32.2%
11 | CCC1CN(C(=O)NCc2ccc(F)cc2)c2cc(Cl)ccc2O1 (stereo not shown) | 12.5%
12 | O=C(c1ccco1)N1CCN(Cc2nc3cc(Cl)ccc3c(=O)[nH]2)CC1 | -61.8%
13 | Cc1cc(Nc2nn(C)c(N)c2C#N)ccc1F | -14.8%
14 | C=CCNC(=O)/C(=C\c1ccc([N+](=O)[O-])cc1)NC(C)=O | 2.33%
15 | Cc1ccc2sc(N(CCCN(C)C)C(=O)c3ccc(S(=O)(=O)N4CCCCCC4)cc3)nc2c1C.Cl | -23.4%
16 | COc1ccc(NC(=O)CN(C)C(=O)CN2C(=O)NC3(CCCCC3)C2=O)cc1 | 3.29%
17 | O=C(O)C1CSC(CCc2ccccc2)N1 (stereo not shown) | 14%
18 | COc1ccc2cc(C(c3nnnn3C3CCCC3)N3CCCCCC3)c3nnnn3c2c1 (stereo not shown) | 15.9%
19 | CCCC(=O)N1CCN(c2ccc([N+](=O)[O-])cc2Cl)CC1 | -52.2%
20 | Cc1ccccc1NC(=O)CCC(=O)N/N=C/c1c[nH]c2ccccc12 | 2.16%
21 | CC(C)CCN1CCN(Cc2nc3c(s2)CCCC3)CC1CCO (stereo not shown) | -28.2%
22 | CCOc1ccc(C(=O)NN2C(=O)C3C4C=CC(O4)C3C2=O)cc1 (stereo not shown) | -14%

Row | Compound | hERG current change (%, negative = inhibition) at 10uM
23 | COc1cc(NC(=O)C2CC2)c(OC)cc1NC(=O)CCC(=O)NC1CCN(Cc2ccccc2)CC1 | 2.82%
24 | Cc1ccc(C)c(S(=O)(=O)N2CCCC2CNC(=O)C(=O)NCc2ccco2)c1 (stereo not shown) | -54.2%
25 | Cc1cccc(NS(=O)(=O)c2ccc(OCC(=O)N3CCCC3)cc2)c1 | -19.1%
26 | O=C(COC(=O)c1cc([N+](=O)[O-])ccc1NCCO)c1ccccc1 | -15.9%
27 | CCOC(=O)CSc1nc(C)cc(C)n1 | 7.29%
28 | COc1ccccc1N1CCN(C(=O)CCCCCn2c(=O)[nH]c3ccsc3c2=O)CC1 | -24.7%
29 | O=C(O)c1ccc(/C=N/N2CCN(C3c4ccccc4-c4ccccc43)CC2)cc1 | 12.1%
30 | COCCNc1oc(-c2cccs2)nc1S(=O)(=O)c1ccc(C)cc1 | -26.4%
31 | CC(C)[C@@H](CSc1ccccc1)N1CCN(Cc2ccccc2)CCC1=O | -63.4%
32 | Cc1cc(C(=O)CSc2cccc[n+]2[O-])c(C)n1-c1ccc(OC(F)F)cc1 | -61.9%
33 | O=C(O)C(=O)O.Oc1ccccc1NCC(O)Cn1ccc2ccccc21 (stereo not shown) | 13.4%
34 | Cc1c(C)c2cc3c(C)coc3cc2oc1=O | 10.5%
35 | CCOC(=O)Cn1c(-c2ccccc2)ccc(C#N)c1=O | 8.28%
36 | Nc1nonc1-n1nnc(C(=O)N/N=C/c2cccc(Cl)c2)c1CN1CCCCCC1 | 18.4%
37 | COCc1cc(C)nc(SCC(=O)Nc2cccc(C)c2)c1C#N | 14.2%
38 | COc1cc(CCC(=O)N2CCN(c3ncccn3)CC2)cc(OC)c1OC | 11.8%
39 | COCCCNC(=O)c1cc2cc3cc(OC)ccc3nc2o1 | -12.9%
40 | OC1(c2cccs2)CN(c2ccc(Cl)cc2)C2=[N+]1CCCC2.[Br-] (stereo not shown) | -59.5%
41 | CSc1ccc(CN2CCN(c3ccccc3C)CC2)cc1.O=C(O)C(=O)O | -54.5%
42 | CC(C)CC(NC(N)=O)C(=O)NCCc1ccc(Cl)cc1Cl (stereo not shown) | 3.07%
43 | C=CCOc1ccccc1CNc1ccccc1C | -15.7%
44 | O=C(Nc1nnc(-c2cccs2)o1)C1CC1 | 3.93%

Row | Compound | hERG current change (%, negative = inhibition) at 10uM
45 | COc1ccc(/C=C(/NC(=O)c2ccccc2)C(=O)NCc2ccncc2)cc1 | -44.5%
46 | CCCCN(CCCNC(=O)c1ccc(CS(=O)(=O)c2c(Cl)cccc2Cl)o1)Cc1ccccc1 | -66.1%
47 | COC(=O)c1ccc(NC(=O)COC(=O)C2CCC2)cc1 | 4.03%
48 | COc1cc(C(=O)NCC(=O)NC(C)c2ccc(-n3ccnc3)cc2)cc(OC)c1OC (stereo not shown) | -3.06%
49 | O=C(O)c1ccc(NNC(=S)Nc2cc(C(F)(F)F)ccc2Cl)cc1 | 19.4%
50 | NC(=O)C1CCN(CCC(=O)Nc2ccc(F)c(F)c2)CC1 | 11.1%
51 | Cc1oc(-c2cccs2)nc1CN1CCC(C(=O)N2CCCC2)CC1 | -11.2%
52 | CCN(CC)CCn1c(=S)[nH]c2ncccc2c1=O | -20.5%
53 | COC(=O)c1ccc(COc2ccc(C)c(C)c2)o1 | 12.3%
54 | OCCN1CCN(Cc2cc(Cl)c3cccnc3c2O)CC1 | 16.6%
55 | C=C[C@H]1CN2CC[C@H]1C[C@@H]2[C@@H](O)c1ccnc2ccccc12 | -57.1%
56 | O=C(CCc1ccccc1)NCCCNC(=O)CCc1ccccc1 | 7.49%
57 | O=C(CNC1C(=O)Nc2ccccc21)Sc1ccccc1 (stereo not shown) | 22.3%
58 | O=C(O)C(=O)O.OCCN1CCN(CC(O)COC(c2ccc(F)cc2)c2ccc(F)cc2)CC1 (stereo not shown) | -61.9%
59 | CN1CCCN(C(c2ccccc2)c2ccc(Cl)cc2)CC1.Cl (stereo not shown) | -73.8%
60 | COc1ccc(/C=C/C(=O)NCc2cn(C)nc2C)cc1COc1ccc(Br)cc1 | 7.33%
61 | Cc1ccc(CNC(=O)C2CCC(=O)N(CCc3ccc(Cl)cc3)C2)cc1 (stereo not shown) | -40.2%
62 | CCCN1C(=O)c2ccccc2NC1c1ccc(C)cc1 (stereo not shown) | -4.35%
63 | Cn1c(CN2CCOCC2)nc2cc(NC(=O)COc3ccccc3)ccc21 | -0.505%
64 | O=C(Nc1ccccc1SCC1CSc2nc3ccccc3c(=O)n21)c1ccccc1 (stereo not shown) | -67.7%
65 | COc1cccc(CN(C)C(=O)Nc2cccc(C(F)(F)F)c2)c1OC | -4.73%
66 | COc1ccc(Cl)cc1NS(=O)(=O)N1CCOCC1 | 6.86%

Row | Compound | hERG current change (%, negative = inhibition) at 10uM
67 | Cc1ccc(N(Cc2ccccc2)C(=O)c2ccc(S(=O)(=O)N3CCOCC3)cc2)cc1 | -28.5%
68 | O=C(CSc1nc2c(c(C(F)(F)F)n1)CCc1ccccc1-2)NCc1ccc(F)cc1 | 14.2%
69 | O=C(CSc1nc2ccccc2s1)N1CCN(C(=O)c2ccco2)CC1 | -41.3%
70 | Cc1ccc(-n2nnnc2SCc2ccc(C(=O)O)cc2)cc1C | -70.7%
71 | CC1(C)CC2CC(C)(CN2C(=S)NC(=O)c2ccccc2Cl)C1 (stereo not shown) | 3.14%
72 | COc1ccc(F)c(CN2CCC(n3nccc3NC(=O)CCCc3ccccc3)CC2)c1 | -86.7%
73 | C=CCN1C(=O)C(C)(C)N(C(=O)c2cccc([N+](=O)[O-])c2)c2ccccc21 | -16.4%
74 | CCOC(=O)N1CCN(c2nc(-c3cccs3)nc3ccccc23)CC1 | -1.74%
75 | CCCCC1CC(C)(C(=O)CSc2nc3ccccc3s2)OC1=O (stereo not shown) | -0.178%
76 | CCN(C(=O)COc1ccccc1)c1nnc(-c2cccnc2)s1 | 8.69%
77 | CN1CCN(CC(=O)Nc2cccc([N+](=O)[O-])c2)CC1 | 3.24%
78 | CC(=O)N1CCN(C(=O)CCc2nc3ccccc3c(=O)[nH]2)CC1 | 2.7%
79 | O=C(NCCN1CCN(C(=O)c2ccc(F)cc2)CC1)c1ccc(F)cc1 | -70.1%
80 | Cc1cc(C)c(Cn2c3ccccc3c3cnn(CC(=O)NCCN4CCOCC4)c(=O)c32)c(C)c1 | 2.31%
81 | Cc1sc2ncnc(NCC(c3ccco3)N3CCCC3)c2c1C (stereo not shown) | -51.5%
82 | Br.CC(C)(C)c1ccc(CN2C3=NCCCN3c3ccccc32)cc1 | -77.6%
83 | Nn1c(SCc2ccccc2)nnc1C1CCCCC1 | 7.68%
84 | CCCCCCCNC(=O)C1(CC2CC(c3cccc(Br)c3)=NO2)CCN(C(=O)c2cc(OCC)c(OCC)c(OCC)c2)CC1 (stereo not shown) | 4.79%
85 | Cc1ccc(N(C(=O)C2CCCO2)C2C=CS(=O)(=O)C2)cc1Cl (stereo not shown) | -4.44%
86 | CN1CCN(S(=O)(=O)c2cccc(C(=O)O)c2)CC1 | 10.8%
87 | CC1=C(C(=O)OC(C)C)C(c2cccs2)N2C(=O)CCSC2=N1 (stereo not shown) | -11.5%
88 | Cc1cccc(C(=O)OCC(=O)c2ccc(CC(=O)N3CCOCC3)s2)c1C | -52.4%
